Results taken from article PMC11995724, “Antibiotic target discovery by integrated phenotypic and activity-based profiling of electrophilic fragments” (Cell chemical biology, 2025).
Hit rate of the full screen: of about 3,200 compounds, about 110 (3.4%) showed an effect of 50% or more. Many of the other results were omitted from the sample, so strong results are more common in it than they were.

System: T1, V. cholerae SAD30
T1 construct: SAD30
Set-up: species or system S. aureus MSSA476 (TSB) or V. cholerae SAD30 (LB); 384-well bacterial growth screen at 25 uM, OD600 relative to DMSO control
Details: relative growth, OD600, LB; 25 µM; inhibitor

SMILES	% of control remaining [%]
N#CC(=Cc1ccc(O)cc1)C(=O)NCCc1c(F)cccc1F [9-I16, 2-cyano-N-[2-(2,6-difluorophenyl)ethyl]-3-(4-hydroxyphenyl)prop-2-enamide]	83.8205
C=CC(=O)Nc1cc(CC(C)(C)C)no1 [1-I19, N-[3-(2,2-dimethylpropyl)-1,2-oxazol-5-yl]prop-2-enamide]	92.9746
C=CC(=O)NCc1ccc2oc(=O)n(C)c2c1 [2-L15, N-[(3-methyl-2-oxo-2,3-dihydro-1,3-benzoxazol-5-yl)methyl]prop-2-enamide]	88.6519
CC(C)Cn1c(N)c(C(=O)CCl)c(=O)[nH]c1=O [10-F08, 6-amino-5-(2-chloroacetyl)-1-(2-methylpropyl)-1,2,3,4-tetrahydropyrimidine-2,4-dione]	101.305
Cc1cccc(-n2cc(C(=O)CCl)nn2)c1 [10-L07]	5.299
O=C1C=CC(=O)N1c1cc([N+](=O)[O-])ccc1Cl [10-H15, 1-(2-chloro-5-nitrophenyl)-2,5-dihydro-1H-pyrrole-2,5-dione]	28.2096
O=C(CCl)N1CC(S(=O)(=O)Nc2ccccc2)C1 [5-G10, 1-(2-chloroacetyl)-N-phenylazetidine-3-sulfonamide]	71.283
C=CC(=O)N1CCC(C(=O)N2CCN(c3ccnc(C)n3)CC2)CC1 [2-L06, 1-{4-[4-(2-methylpyrimidin-4-yl)piperazine-1-carbonyl]piperidin-1-yl}prop-2-en-1-one]	88.9607
Cc1ccc(NC(=O)CCl)cc1[N+](=O)[O-] [4-M13, 2-chloro-N-(4-methyl-3-nitrophenyl)acetamide]	93.6813
C=CC(=O)N1CCC(C(=O)N2Cc3ccc([N+](=O)[O-])cc3C2)CC1 [2-F04, 1-[4-(5-nitro-2,3-dihydro-1H-isoindole-2-carbonyl)piperidin-1-yl]prop-2-en-1-one]	98.2245
O=C1C=CC(=O)N1c1ccc(F)cc1 [10-M10, 1-(4-fluorophenyl)-2,5-dihydro-1H-pyrrole-2,5-dione]	16.8323
O=C(CCl)Nc1cccc(Oc2ccccc2)c1 [4-P19, 2-chloro-N-(3-phenoxyphenyl)acetamide]	96.6142
Cc1oc(C(N)=O)cc1C(=O)CCl [10-M05, 4-(2-chloroacetyl)-5-methylfuran-2-carboxamide]	20.4169
O=C1C=CC(=O)N1CCCCO [10-K07, 1-(4-hydroxybutyl)-2,5-dihydro-1H-pyrrole-2,5-dione]	17.4557
O=C(CCl)Cc1cccc(F)c1F [10-K17, 1-chloro-3-(2,3-difluorophenyl)propan-2-one]	0.1559
O=C(CCl)c1cn(-c2cccc(C(F)(F)F)c2)nn1 [10-C09, 2-chloro-1-{1-[3-(trifluoromethyl)phenyl]-1H-1,2,3-triazol-4-yl}ethan-1-one]	24.9367
C=CC(=O)Nc1ccc(C)cc1S(=O)(=O)N1CCOCC1 [1-O13, N-[4-methyl-2-(morpholine-4-sulfonyl)phenyl]prop-2-enamide]	87.2945
CC(=O)NCCc1ccc(C(=O)CCl)cc1 [10-N03, N-{2-[4-(2-chloroacetyl)phenyl]ethyl}acetamide]	115.8
CN(CC(=O)Nc1cccc(Cl)c1)C(=O)CCl [5-F18, 2-chloro-N-{[(3-chlorophenyl)carbamoyl]methyl}-N-methylacetamide]	84.0601
CC(Cl)C(=O)NCc1cc(-c2ccccc2)on1 (stereo not drawn) [7-A13, 2-chloro-N-[(5-phenyl-1,2-oxazol-3-yl)methyl]propanamide]	82.868
O=C(CCl)c1ccc(O)cc1O [10-C14, 2-chloro-1-(2,4-dihydroxyphenyl)ethan-1-one]	100.682
CC(Cl)C(=O)Nc1cc([N+](=O)[O-])ccc1Cl (stereo not drawn) [6-I14, 2-chloro-N-(2-chloro-5-nitrophenyl)propanamide]	87.6671
Cc1cc(C=C(C#N)C(=O)Nc2nccs2)cc(C)c1O [9-D13, 2-cyano-3-(4-hydroxy-3,5-dimethylphenyl)-N-(1,3-thiazol-2-yl)prop-2-enamide]	84.7723
COC(=O)c1cc(C(=O)CCl)c(C)o1 [10-G13, methyl 4-(2-chloroacetyl)-5-methylfuran-2-carboxylate]	43.6392
C=CC(=O)Nc1cc(C)nn1-c1ccccc1F [2-C15, N-[1-(2-fluorophenyl)-3-methyl-1H-pyrazol-5-yl]prop-2-enamide]	95.1365
C=CC(=O)N1CCCC(c2nn(C)cc2C(N)=O)C1 (stereo not drawn) [1-D07, 1-methyl-3-[1-(prop-2-enoyl)piperidin-3-yl]-1H-pyrazole-4-carboxamide]	92.9746

SMILES	% of control remaining [%]
COc1ccc(C2CCCN2C(=O)CCl)c(OC)c1 (stereo not drawn) [4-P22, 2-chloro-1-[2-(2,4-dimethoxyphenyl)pyrrolidin-1-yl]ethan-1-one]	115.247
Cc1ccc(NC(=O)N2CCSSCC2)c(C)c1 [10-F11, N-(2,4-dimethylphenyl)-1,2,5-dithiazepane-5-carboxamide]	95.0711
COc1ccc([N+](=O)[O-])cc1NC(=O)C(C)Cl (stereo not drawn) [5-N14, 2-chloro-N-(2-methoxy-5-nitrophenyl)propanamide]	92.6342
COc1cc([N+](=O)[O-])ccc1NC(=O)C(C)Cl (stereo not drawn) [4-K12, 2-chloro-N-(2-methoxy-4-nitrophenyl)propanamide]	93.5087
O=C(CCl)c1cn(-c2ccc(F)cc2)nn1 [10-F05]	0.6234
Cc1ccccc1NC(=O)C(C#N)=Cc1cc2c(cc1[N+](=O)[O-])OCO2 [9-P11, 2-cyano-N-(2-methylphenyl)-3-(6-nitro-1,3-dioxaindan-5-yl)prop-2-enamide]	84.5003
Cc1cc(C(=O)CCl)c(C)n1Cc1ccc(F)cc1 [10-N17, 2-chloro-1-{1-[(4-fluorophenyl)methyl]-2,5-dimethyl-1H-pyrrol-3-yl}ethan-1-one]	95.5387
COc1ccc(OC)c(C(C)NC(=O)CCl)c1 (stereo not drawn) [4-M19, 2-chloro-N-[1-(2,5-dimethoxyphenyl)ethyl]acetamide]	102.48
Cc1ccc(C(=O)c2c(NC(=O)CCl)sc3c2CCCC3)cc1 [6-A12, 2-chloro-N-[3-(4-methylbenzoyl)-4,5,6,7-tetrahydro-1-benzothiophen-2-yl]acetamide]	94.644
C=CC(=O)N1Cc2ccccc2C[C@@H]1C(=O)NC1CC1 [2-G06, (3R)-N-cyclopropyl-2-(prop-2-enoyl)-1,2,3,4-tetrahydroisoquinoline-3-carboxamide]	95.7541
COCCNC(=O)C(C#N)=Cc1sccc1C [9-M17, 2-cyano-N-(2-methoxyethyl)-3-(3-methylthiophen-2-yl)prop-2-enamide]	85.9959
CC(Cl)C(=O)N1CCN(C(=O)C(F)(F)F)C2(CCCCC2)C1 (stereo not drawn) [7-K06, 2-chloro-1-[1-(2,2,2-trifluoroacetyl)-1,4-diazaspiro[5.5]undecan-4-yl]propan-1-one]	75.3345
COc1cccc(NC(=O)C(C#N)=Cc2ccc(O)cc2)c1 [8-O17, 2-cyano-3-(4-hydroxyphenyl)-N-(3-methoxyphenyl)prop-2-enamide]	71.584
CC(NC(=O)CCl)C(=O)N1CCCCC1C (stereo not drawn) [5-M06, 2-chloro-N-[1-(2-methylpiperidin-1-yl)-1-oxopropan-2-yl]acetamide]	96.6691
CC(Cl)C(=O)N[C@H]1C[C@H](C)S(=O)(=O)c2sccc21 (stereo partly drawn) [6-B22, 2-chloro-N-[(2S,4S)-2-methyl-1,1-dioxo-2H,3H,4H-1lambda6-thieno[2,3-b]thiopyran-4-yl]propanamide]	103.289
C=CC(=O)N(C)CC(=O)NCc1c(O)nnc(C)c1C [2-I20, N-({[(3-hydroxy-5,6-dimethylpyridazin-4-yl)methyl]carbamoyl}methyl)-N-methylprop-2-enamide]	95.9085
COc1ccc(C(=O)CCl)cc1Cl [10-D10, 2-chloro-1-(3-chloro-4-methoxyphenyl)ethan-1-one]	0.9351
Cc1cc(C(=O)CCl)c(C)n1-c1ccc(OC(F)(F)F)cc1 [10-G04, 2-chloro-1-{2,5-dimethyl-1-[4-(trifluoromethoxy)phenyl]-1H-pyrrol-3-yl}ethan-1-one]	98.344
C=CC(=O)N(CCC(N)=O)C1CCOc2ccccc21 (stereo not drawn) [3-F13, N-(2-carbamoylethyl)-N-(3,4-dihydro-2H-1-benzopyran-4-yl)prop-2-enamide]	92.0897
C=CC(=O)N(Cc1cn2ccccc2n1)C1CC1 [3-J21, N-cyclopropyl-N-({imidazo[1,2-a]pyridin-2-yl}methyl)prop-2-enamide]	90.3253
CCn1ncc(C(=O)CCl)n1 [10-E13, 2-chloro-1-(2-ethyl-2H-1,2,3-triazol-4-yl)ethan-1-one]	0
C=CC(=O)Nc1sc2c(c1C(N)=O)CCCCC2 [1-F21, 2-(prop-2-enamido)-4H,5H,6H,7H,8H-cyclohepta[b]thiophene-3-carboxamide]	88.1913
Cc1coc(C)c1C(=O)CCl [10-M11, 2-chloro-1-(2,4-dimethylfuran-3-yl)ethan-1-one]	109.41
C=CC(=O)N(CC)Cc1nc2ccsc2c(=O)[nH]1 [3-P16, N-ethyl-N-({4-oxo-3H,4H-thieno[3,2-d]pyrimidin-2-yl}methyl)prop-2-enamide]	108.146
C=CC(=O)NCC12CC3CC(CC(C3)C1)C2 [1-F17, N-[(adamantan-1-yl)methyl]prop-2-enamide]	83.4081
